Source: PubChem BioAssay (NCI)
This is part of a sample that, as a whole, favours compounds with a hit. Of some 79,000 tested, about 15% had one in any assay. Calls of active or inactive are those of the source. No stated cut-off is given here; in the data, active means growth inhibition above about 70%; inactive means the rest.

Tests used:
[1] = NCI Yeast Anticancer Drug Screen. Data for the rad52 strain (AID 147);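 further: 0% = growth of vehicle-treated control cultures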; conditions: S. cerevisiae rad52 mutant growth inhibition, hits give high values
In short: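 Yeast strain carrying a DNA damage repair alteration was exposed to test compounds. Growth inhibition was measured relative to vehicle-treated controls.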

[2] = NCI Yeast Anticancer Drug Screen. Data for the wt1 strain (AID 149);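 further: 0% = growth of vehicle-treated wt1 cultures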; conditions: S. cerevisiae wt1 strain (SPY 50644) growth inhibition, hits give high values
In short: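 Measured: growth of wt1 yeast under compound versus vehicle treatment, reported as inhibition.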

[3] = NCI Yeast Anticancer Drug Screen. Data for the rad50EPP+ strain (AID 151);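 further: 0% = growth of vehicle-treated control cultures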; conditions: S. cerevisiae rad50 mutant strain, hits give high values
In short: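 Yeast strain carrying rad50 alteration (rad50EPP+) exposed to compounds; growth inhibition measured relative to vehicle-treated controls.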

[4] = NCI Yeast Anticancer Drug Screen. Data for the mgt1 strain (AID 153); conditions: S. cerevisiae mgt1 mutant growth inhibition, hits give high values
In short: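 Yeast mgt1 strain (DNA repair/cell-cycle alteration panel) exposed to compounds; growth inhibition measured relative to vehicle-treated controls.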

[5] = NCI Yeast Anticancer Drug Screen. Data for the rad50 strain (AID 155);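 further: 0% = growth of vehicle-only cultures of the same strain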; conditions: S. cerevisiae rad50 strain growth inhibition, hits give high values
In short: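 Growth of the mutant yeast was measured after compound exposure and referenced to vehicle-treated cultures.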

[6] = NCI Yeast Anticancer Drug Screen. Data for the mec2-1 strain (AID 157); conditions: S. cerevisiae mec2-1 strain, hits give high values
In short: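 mec2-1 yeast strain, carrying an alteration in DNA damage repair or cell cycle control, was exposed to compounds; growth inhibition was measured relative to vehicle-treated controls.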

[7] = NCI Yeast Anticancer Drug Screen. Data for the rad14 strain (AID 159);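 further: 0% = growth of vehicle-treated control cultures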; conditions: S. cerevisiae rad14 strain growth inhibition, hits give high values
In short: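 Here, inhibition of yeast growth was measured after compound exposure, using a strain with a genetic defect in DNA damage repair and vehicle-treated cultures as the reference.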

[8] = NCI Yeast Anticancer Drug Screen. Data for the sgs1 mgt1 strain (AID 161);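 further: 0% = growth of cultures given vehicle only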; conditions: S. cerevisiae sgs1 mgt1 strain, hits give high values
In short: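 Compounds are added to genetically altered yeast, and growth is compared with cultures given vehicle alone to give percent inhibition.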

[9] = NCI Yeast Anticancer Drug Screen. Data for the CLN2oe strain (AID 163);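 further: 0% = growth of vehicle-only control cultures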; conditions: S. cerevisiae CLN2oe strain, hits give high values
In short: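 Yeast cells carrying a defined cell-cycle control alteration were exposed to test compounds. Growth inhibition was scored against vehicle-treated control cultures.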

[10] = NCI Yeast Anticancer Drug Screen. Data for the cln2 rad14 strain (AID 165);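 further: 0% = growth equal to vehicle treated cultures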; conditions: S. cerevisiae cln2 rad14 strain, hits give high values
In short: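 Yeast carrying cln2 and rad14 alterations (cell cycle control and DNA damage repair) were exposed to compounds. Growth inhibition was measured against vehicle-treated controls.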

[11] = NCI Yeast Anticancer Drug Screen. Data for the bub3 strain (AID 167); conditions: S. cerevisiae bub3 mutant strain, hits give high values
In short: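 Whole-cell yeast assay. The mutant strain was incubated with compounds, and growth inhibition was determined by comparison with vehicle-treated cells.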

[12] = NCI Yeast Anticancer Drug Screen. Data for the wt2 strain (AID 169);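 further: 0% = growth of vehicle-treated yeast cultures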; conditions: S. cerevisiae wt2 strain growth inhibition, hits give high values
In short: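 Yeast cells were exposed to test compounds, and growth inhibition was measured relative to vehicle-treated controls.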

[13] = NCI Yeast Anticancer Drug Screen. Data for the mlh1 strain (AID 171);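 further: 0% = growth of vehicle-treated control cultures of the same strain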; conditions: S. cerevisiae mlh1 strain growth inhibition, hits give high values
In short: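 Yeast carrying a defined genetic alteration in DNA damage repair or cell cycle control were exposed to test compounds. Growth inhibition was measured relative to vehicle-treated controls.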

[14] = NCI Yeast Anticancer Drug Screen. Data for the mlh1 rad18 strain (AID 175); conditions: S. cerevisiae mlh1 rad18 strain growth inhibition, hits give high values
In short: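 Growth inhibition of the yeast strain was measured after compound exposure and expressed relative to vehicle-treated controls. The strain carries defined defects in DNA damage repair.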

[15] = NCI Yeast Anticancer Drug Screen. Data for the rad18 strain (AID 177); conditions: S. cerevisiae rad18 mutant growth inhibition, hits give high values
In short: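 Yeast carrying a defined DNA damage repair alteration were exposed to compounds. Growth inhibition was expressed relative to vehicle-treated controls.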

[16] = NCI Yeast Anticancer Drug Screen. Data for the sgs1 strain (AID 173);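 further: 0% = growth of vehicle-only control cultures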; conditions: S. cerevisiae sgs1 mutant, hits give high values
In short: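 Yeast mutant strains carrying defined defects in DNA damage repair or cell cycle control were exposed to test compounds. Growth inhibition was scored against vehicle-treated controls.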

[17] = at 5.0 µM (retest, dose inferred, filed as 0.5)
[18] = at 50.0 µM (retest, dose inferred, filed as 5.0)

Measured: growth inhibition

CN(C)CC1=Nc2cccc3cccc(c23)N1
active: [4]; at 100.0 µM 87% | [5]; at 50.0 µM 90.8% | [5]; at 100.0 µM 79% | [6]; at 50.0 µM 87.4% | [6]; at 100.0 µM 85% | [7]; at 100.0 µM 88% | [8]; at 50.0 µM 88.6% | [11]; at 50.0 µM 90% | [11]; at 100.0 µM 85% | [13]; at 100.0 µM 87% | [14]; at 50.0 µM 90.2% | [15]; at 100.0 µM 70%
inactive: [1]; at 1.2 µM -4% | [1]; at 3.7 µM -6% | [1]; at 11.0 µM -10% | [1]; at 33.0 µM 2% | [1]; at 100.0 µM 60% | [2]; at 1.2 µM 2% | [2]; at 3.7 µM -5% | [2]; at 11.0 µM -6% | [2]; at 33.0 µM -4% | [2]; at 100.0 µM 21% | [3]; at 1.2 µM -2% | [3]; at 3.7 µM -3% | [3]; at 11.0 µM -2% | [3]; at 33.0 µM -8% | [3]; at 100.0 µM 13% | [4]; at 1.2 µM -9% | [4]; at 3.7 µM -1% | [4]; at 11.0 µM -7% | [4]; at 33.0 µM 9% | [5]; at 1.2 µM -7% | [5]; at 3.7 µM 1% | [5]; [17] -17% | [5]; at 11.0 µM 4% | [5]; at 33.0 µM 51% | [5]; [18] 30% | [6]; at 1.2 µM -3% | [6]; at 3.7 µM -3% | [6]; [17] -12% | [6]; at 11.0 µM -5% | [6]; at 33.0 µM 3% | [6]; [18] 17% | [7]; at 1.2 µM -2% | [7]; at 3.7 µM 0% | [7]; at 11.0 µM 1% | [7]; at 33.0 µM 51% | [8]; [17] -21% | [8]; [18] 41% | [9]; at 1.2 µM -4% | [9]; at 3.7 µM -8% | [9]; at 11.0 µM 5% | [9]; at 33.0 µM 3% | [9]; at 100.0 µM 61% | [10]; [17] -39% | [10]; [18] -16% | [10]; at 50.0 µM 6.8% | [11]; at 1.2 µM -5% | [11]; at 3.7 µM -4% | [11]; [17] -26% | [11]; at 11.0 µM -3% | [11]; at 33.0 µM 17% | [11]; [18] 58% | [12]; at 1.2 µM -2% | [12]; at 3.7 µM -5% | [12]; at 11.0 µM -6% | [12]; at 33.0 µM 10% | [12]; at 100.0 µM 64% | [13]; at 1.2 µM 0% | [13]; at 3.7 µM -12% | [13]; at 11.0 µM -5% | [13]; at 33.0 µM 24% | [14]; [17] -32% | [14]; [18] 46% | [15]; at 1.2 µM -3% | [15]; at 3.7 µM -20% | [15]; at 11.0 µM -14% | [15]; at 33.0 µM 1%

Cc1c(C(=O)/C=C/c2ccccc2[N+](=O)[O-])[n+](=O)c2ccccc2n1[O-]
active: [1]; at 1.2 µM 78% | [1]; at 3.7 µM 90% | [1]; at 11.0 µM 93% | [1]; at 33.0 µM 93% | [1]; at 100.0 µM 93% | [3]; at 11.0 µM 77% | [3]; at 33.0 µM 76% | [3]; at 100.0 µM 79% | [4]; at 11.0 µM 93% | [4]; at 33.0 µM 94% | [4]; at 100.0 µM 96% | [5]; at 3.7 µM 86% | [5]; at 11.0 µM 90% | [5]; at 33.0 µM 91% | [5]; [18] 84% | [5]; at 50.0 µM 97.5% | [5]; at 100.0 µM 92% | [6]; at 11.0 µM 77% | [6]; at 33.0 µM 85% | [6]; [18] 83% | [6]; at 50.0 µM 90.5% | [6]; at 100.0 µM 89% | [7]; at 11.0 µM 73% | [7]; at 33.0 µM 74% | [7]; at 100.0 µM 76% | [8]; [18] 98% | [8]; at 50.0 µM 98% | [10]; at 50.0 µM 94.5% | [11]; at 50.0 µM 94.2% | [12]; at 3.7 µM 85% | [12]; at 11.0 µM 91% | [12]; at 33.0 µM 84% | [12]; at 100.0 µM 94% | [13]; at 3.7 µM 73% | [13]; at 11.0 µM 92% | [13]; at 33.0 µM 94% | [13]; at 100.0 µM 94% | [16]; at 1.2 µM 73% | [16]; at 3.7 µM 91% | [16]; at 11.0 µM 94% | [16]; at 33.0 µM 94% | [16]; at 100.0 µM 93% | [14]; [18] 94% | [14]; at 50.0 µM 98.2% | [15]; at 1.2 µM 84% | [15]; at 3.7 µM 90% | [15]; at 11.0 µM 92% | [15]; at 33.0 µM 92% | [15]; at 100.0 µM 93%
inactive: [2]; at 1.2 µM -1% | [2]; at 3.7 µM 22% | [2]; at 11.0 µM 42% | [2]; at 33.0 µM 49% | [2]; at 100.0 µM 60% | [3]; at 1.2 µM 41% | [3]; at 3.7 µM 67% | [4]; at 1.2 µM 10% | [4]; at 3.7 µM 61% | [5]; at 1.2 µM 66% | [5]; [17] 12% | [6]; at 1.2 µM 12% | [6]; at 3.7 µM 32% | [6]; [17] 2% | [7]; at 1.2 µM 37% | [7]; at 3.7 µM 61% | [8]; [17] 6% | [9]; at 1.2 µM 12% | [9]; at 3.7 µM 25% | [9]; at 11.0 µM 41% | [9]; at 33.0 µM 47% | [9]; at 100.0 µM 66% | [10]; [17] -4% | [10]; [18] 54% | [11]; at 1.2 µM -1% | [11]; at 3.7 µM 42% | [11]; [17] -3% | [11]; at 11.0 µM 29% | [11]; at 33.0 µM 33% | [11]; [18] 57% | [11]; at 100.0 µM 29% | [12]; at 1.2 µM 44% | [13]; at 1.2 µM 25% | [14]; [17] 8%

COC(=N)c1ccc(O)c(C)c1
inactive: [1]; at 1.2 µM -3% | [1]; at 3.7 µM -6% | [1]; at 11.0 µM -11% | [1]; at 33.0 µM -16% | [1]; at 100.0 µM -5% | [2]; at 1.2 µM -6% | [2]; at 3.7 µM -5% | [2]; at 11.0 µM -6% | [2]; at 33.0 µM -5% | [2]; at 100.0 µM -3% | [3]; at 1.2 µM -1% | [3]; at 3.7 µM 1% | [3]; at 11.0 µM 5% | [3]; at 33.0 µM 11% | [3]; at 100.0 µM 9% | [4]; at 1.2 µM -4% | [4]; at 3.7 µM -3% | [4]; at 11.0 µM -2% | [4]; at 33.0 µM -3% | [4]; at 100.0 µM -3% | [5]; at 1.2 µM -7% | [5]; at 3.7 µM -19% | [5]; [17] -138% | [5]; at 11.0 µM -6% | [5]; at 33.0 µM 7% | [5]; [18] 10% | [5]; at 50.0 µM 50.4% | [5]; at 100.0 µM 3% | [6]; at 1.2 µM 0% | [6]; at 3.7 µM 0% | [6]; [17] -46% | [6]; at 11.0 µM -1% | [6]; at 33.0 µM 1% | [6]; [18] -21% | [6]; at 50.0 µM 2.2% | [6]; at 100.0 µM 1% | [7]; at 1.2 µM -3% | [7]; at 3.7 µM 0% | [7]; at 11.0 µM -2% | [7]; at 33.0 µM -4% | [7]; at 100.0 µM -1% | [8]; [17] -53% | [8]; [18] -40% | [8]; at 50.0 µM -8.2% | [9]; at 1.2 µM -2% | [9]; at 3.7 µM 3% | [9]; at 11.0 µM 0% | [9]; at 33.0 µM -3% | [9]; at 100.0 µM -6% | [10]; [17] -52% | [10]; [18] -22% | [10]; at 50.0 µM -38.2% | [11]; at 1.2 µM -3% | [11]; at 3.7 µM -5% | [11]; [17] -61% | [11]; at 11.0 µM 0% | [11]; at 33.0 µM -2% | [11]; at 50.0 µM 5.2% | [11]; at 100.0 µM 4%
active: [11]; [18] 78%
